Data from PubChem BioAssay (NCI).
About 83,000 compounds went through this panel and 20% of them were active in at least one assay; those are over-represented in the sample as a whole.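 Cells were grown in 96-well plates and exposed to the test compound at a single concentration for 48 hours; results are reported as percent growth, with values below 10 considered active.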 Unmarked numbers belong to inactive results. The source made the active and inactive calls.

How the values were obtained:
Test in all cases: NCI-60 one-dose screen, 48 h (100 = growth as untreated, 0 = no growth, -100 = all killed)
Details in all cases: 10 µM unless noted
SK-MEL-2 melanoma = system: SK-MEL-2 melanoma
EKVX NSCLC = system: EKVX NSCLC
SN12C renal = system: SN12C renal
UO-31 renal = system: UO-31 renal
TK-10 renal = system: TK-10 renal
ACHN renal = system: ACHN renal
CAKI-1 renal = system: CAKI-1 renal
A498 renal = system: A498 renal
CCRF-CEM leukemia = system: CCRF-CEM leukemia
MOLT-4 leukemia = system: MOLT-4 leukemia

| Compound | growth (SK-MEL-2 melanoma) | growth (EKVX NSCLC) | growth (SN12C renal) | growth (UO-31 renal) | growth (TK-10 renal) | growth (ACHN renal) | growth (CAKI-1 renal) | growth (A498 renal) | growth (CCRF-CEM leukemia) | growth (MOLT-4 leukemia) |
| --- | --- | --- | --- | --- | --- | --- | --- | --- | --- | --- |
| C=C1C(=O)O[C@H]2[C@H]1CC/C(COC(=O)NCc1ccc(Cn3c(=O)sn(-c4ccc(OC)cc4)c3=O)cc1)=C\CC[C@@]1(C)O[C@@H]21 | 68.1% | 97.1% | 65.2% | -14.6% (active) | 1.08% (active) | -8.56% (active) | 55.9% | 89.2% | -34.7% (active) | -12.2% (active) |
| CC(C)(C)c1cc(C=Nc2cccc(C(F)(F)F)c2)c(O)c(C(C)(C)C)c1 | 102% | 107% | 98.8% | 80.7% | 84.8% | 111% | 90.4% | 108% | 62.5% | 85.3% |
| Cc1ccc(O)c(NC(=O)c2ccc(CNc3ccnc(C(F)(F)F)c3)cc2)c1 | 79.2% | 60.5% | 46.4% | 32.6% | 96.7% | 39% | 41.8% | 80.7% | 7.6% (active) | 25.1% |
| C#CCn1cnc2c(Nc3cccc(NC(=O)CCl)c3)ncnc21 | 46% | 45.3% | 31.2% | 46.7% | 76.9% | 23.4% | 29.9% | 78.7% | 4.81% (active) | 4.44% (active) |
| COC(=O)c1c2c(n3ccc(C)cc13)C(=O)c1ccccc1C2=O | 71.6% | 76.3% | 75.9% | 41% | 85.8% | 56.3% | 59.2% | 78.3% | 46.8% | 51.4% |
| C[C@H]1[C@H](C)CC[C@]2(C(=O)O)CC[C@]3(C)C(=CC[C@@H]4[C@@]5(C)C[C@@H](Cc6cn([C@@H]7O[C@H](CO)[C@@H](O)[C@H](O)[C@H]7O)nn6)[C@H](O)C(C)(C)[C@@H]5CC[C@]43C)[C@H]12 | 99.9% | 96.8% | 97.1% | 91.8% | 89.2% | 99.2% | 97.2% | 80.7% | 99.3% | 94.2% |
| CC1(C)OC(=O)C(=Cc2cccc(Br)c2)C(=O)O1 | 103% | 100% | 101% | 92.9% | 101% | 117% | 100% | 94.2% | 93.2% | 89.9% |
| Cc1cc(C(=O)Nc2cc(Nc3ncccc3-c3ncnc4nc[nH]c34)ccc2F)cc(C(F)(F)F)c1 | 6.72% (active) | 67.1% | 55.7% | 94.1% | 68% | 45.1% | 15.4% | -26.9% (active) | 62.3% | 47.2% |
| CCCCCn1sc(=O)n(Cc2ccc(CNC(=O)OCc3ccc4c(Cl)cc(Cl)c(O)c4n3)cc2)c1=O | 90.1% | 86% | 51.4% | 11.6% | 68.8% | 28.9% | 55% | 80.7% | 34.4% | 31.8% |
| COc1ccc(/C=C/C(=O)c2ccc(NC(=O)CSc3nnc(-c4cc(-c5ccccc5)nc5ccccc45)n3-c3ccccc3)cc2)cc1 | 107% | 98% | 92.7% | 100% | 112% | 95.7% | 90% | 85.3% | 88.3% | 80.2% |
| O[C@@H](c1cc(C(F)(F)F)nc2c(C(F)(F)F)cccc12)[C@H]1CCCCN1 | 77% | 69.7% | 63.8% | 50.4% | 66% | 37.8% | 76.5% | 60% | 73% | 31.8% |
| COC(=O)/C=C1/SC(=Nc2cccc(Cl)c2)N(CCc2c[nH]c3ccc(O)cc23)C1=O | -15.8% (active) | 45.7% | 10% | 17.7% | 89.2% | 15.9% | 37.4% | 79.9% | 0.545% (active) | -8.3% (active) |
| CCCCCCCCCCCCCCCCCCOc1ccccc1CC(=O)OCC[N+]1(C)CCOCC1 | 91.5% | 86.7% | 31.4% | 67.9% | 43.5% | 89.6% | 49.1% | 64.1% | 30.1% | 46.9% |
| O=C1NC(=C(Cl)Cl)/C(=N/S(=O)(=O)NCCc2c[nH]c3ccccc23)N1 | 46.2% | 101% | 35.2% | 71.6% | 109% | 88.4% | 83.7% | 71.5% | 7.47% (active) | 18% |
| CC1(C)CCC(S(=O)(=O)c2ccc3c(c2)/C(=N\O)c2cc(S(=O)(=O)N4CCN(c5ccc(F)cc5O)CC4)ccc2-3)CC1 | -85.6% (active) | -53% (active) | 19.8% | -91.4% (active) | -82% (active) | 0.0292% (active) | -76.1% (active) | -65.3% (active) | -63.4% (active) | -71.9% (active) |
| CC(C)[C@@]12C[C@@H](OC(=O)COC(=O)c3ccccc3)[C@@](C)(O1)[C@@H]1CC[C@@H](C)[C@H]1[C@@H]2OC(=O)/C=C/c1ccccc1 | 103% | 81.8% | 31% | -78.1% (active) | 88.9% | -13.4% (active) | 5.14% (active) | -76.6% (active) | 87% | 80.8% |
| Cc1[nH]c(C(=O)Nc2ccc(C(N)=O)cc2NC(C)C)c(Cl)c1Cl | 101% | 87% | 105% | 66% | 120% | 96.5% | 94.1% | 69.7% | 94.2% | 86% |
| Cc1ncc(C(=O)Nc2ccc(CN3CCN(C)CC3)c(C(F)(F)F)c2)cc1C#Cc1cnc(N)c2ccncc12 | -55.8% (active) | -18.9% (active) | -26.8% (active) | -42.2% (active) | -59% (active) | -64.3% (active) | -56.8% (active) | -90.2% (active) | -23.3% (active) | -42.5% (active) |
| C=C1C(=O)O[C@H]2[C@H]1CC/C(COC(=O)/C=C\C(=O)NCc1ccc(Cn3c(=O)sn(-c4ccccc4)c3=O)cc1)=C\CC[C@@]1(C)O[C@@H]21 | 89.8% | 98.9% | 83.1% | 59.4% | 67.1% | 42.1% | 65.1% | 91.2% | 1.9% (active) | 25.3% |
| CCCCCCCCCCCCCCCCCCOc1ccccc1CC(=O)NCC[N+]1(C)CCOCC1 | 74.6% | 91.3% | 40.5% | 77.3% | 7.69% (active) | 84.5% | 98.6% | 67.4% | -36.4% (active) | 14.6% |
| N#C/C(=C\c1ccc(Br)cc1)c1cc2ccccc2[nH]1 | 114% | 91% | 97.6% | 86.8% | 119% | 102% | 92.7% | 89.1% | -42.4% (active) | 84.5% |
| CN(C)c1ccc(C(=NO)c2ccc(N(C)C)cc2)cc1 | -23% (active) | 50.8% | 45.5% | 67.1% | 56.6% | 50.9% | 24.1% | 31.3% | 38.3% | 31.7% |
| CCN(C(=O)N1CCN(c2cc3c(cc2F)c(=O)c(C(=O)O)cn3C2CC2)CC1)c1nc(-c2ccc(C)cc2)cs1 | -1.1% (active) | 14.3% | 5.47% (active) | 5.96% (active) | 38.3% | 6.68% (active) | 7.79% (active) | -2.94% (active) | 21.4% | 14.3% |
| CCCCn1sc(=O)n(Cc2ccc(CNC(=O)OCc3ccc4c(Br)cc(Br)c(O)c4n3)cc2)c1=O | 45.6% | 103% | 29.5% | 42.7% | 74.8% | 33.6% | 22.4% | -7.85% (active) | 18.1% | 14.6% |
| CC1COCC(C)N1C1=C(Cl)C(=O)c2ccccc2C1=O (stereo not given) | 23.9% | 89.9% | 81.7% | 59% | 75.7% | 28.9% | 65.4% | 109% | 19.4% | 9.7% (active) |
| COc1ccc(-c2cc(C(=O)N3N=C(c4ccc(N)cc4)CC3c3ccccc3)c3ccccc3n2)cc1 (stereo not given) | 39.8% | 70.8% | 51.7% | 45.5% | 58.4% | 37.6% | 24.5% | 29.1% | 25.6% | 35.2% |
